The source of these data is PubChem BioAssay AID743402 (Broad Institute, 2014).

Out of some 1,200 compounds screened, about 140 (12%) were called active. The list is a sample of the results. Values without a mark were called inactive.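 How the source made its calls: active means fitted curve falls past -35% activity change at a dose under twice the top valid dose, in every replicate test; inconclusive means replicate tests disagree on the call; inactive means the rest, including activity in the opposite direction.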

The assay in a line: CFTR-F508del correctors, dose response, FRT cells, YFP quenching, cherry-pick (AID 743402).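 Further: compounds act as correctors raising surface CFTR-F508del before acute activation.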 As to conditions: FRT CFTR-F508del YFP iodide quenching, 24 h, channel opened with forskolin and a potentiator; series mostly up to 26 µM; activity change, negative = more quenching (active): at the top concentration.
Consider `C/C(=N\NC(=O)c1c(Cl)c(C)nn1C)c1ccc(NC(=O)C2CCC2)cc1`, for which the “activity change, negative = more quenching (active)” value (from here on “activity change”) is 7.96%.
Next, `COc1ccc2c(c1)sc(N)[n+]2Cc1cc(C)cc2cccnc12`: 13.3%; `CCN(CC)c1ccc(/C=N/NC(=O)c2ccco2)c(O)c1`: 10.7%; `Cc1cc(N/N=C/c2ccccc2O)c2ccccc2n1`: 13.1%.
The value for `Cc1ccccc1-c1nc(CS(=O)(=O)CC(=O)NCc2ccccc2)c(C)o1` was 8.28%; that for `Cc1ccc(-c2ccc3c(c2)O[C@H](CN(C)Cc2ccccn2)[C@@H](C)CN([C@H](C)CO)S3(=O)=O)cc1` was -7.14%.
Next, `COc1ccc(S(=O)(=O)Nc2ccc3c(c2)C(=O)N([C@H](C)CO)C[C@@H](C)[C@@H](CN(C)Cc2ccc(Cl)c(Cl)c2)O3)cc1`: 3.12%.
As for `c1coc(-c2nc3ccccc3s2)c1`, the “activity change” value was 9.38%.
The value for `Clc1ccc2c(c1)-c1ccccc1C1=NCCN12` was -1.51%.
Next, `Cc1ccc(N(C)S(=O)(=O)c2ccc(-c3cnc(C4CC4)o3)cc2)cc1`: 6.67%.
As to `Cc1ccnc2c1ccc1cccnc12`, the “activity change” value was 13.1%.
With `Cc1ccc(COc2ccccc2-c2cc(C(=O)N/N=C/c3cccnc3)[nH]n2)cc1`, the “activity change” value is 22.5%.
Next, `CC(C)(C)c1cc(C(=O)NN)n(Cc2ccc(Cl)cc2Cl)n1`: 6.67%.
Regarding `COc1ccccc1Nc1c2c(nc3ccccc13)CCC2`, the “activity change” value was 35.6%.
In the case of `CC(=NNC(=S)N1CC2CCC(CC2)C1)c1cnccn1`, the “activity change” value was 23.3%.
The value for `COc1cc(NC(=O)N2CCNC2=O)cc(C(=O)Nc2cccc(C(F)(F)F)c2)c1` was -3.33%.
Take `COc1ccc(-c2ccc3oc(-c4ccc(OC)cc4)c(C#CCO)c3c2)cc1`: the “activity change” value was 1.61%.
Next, `COCCCN=C1NN=C(c2cc(C)n(Cc3ccco3)c2C)CS1`: 7.42%; `CC(=O)N1CCc2c(sc(NC(=O)c3ccc4c(c3)OCCO4)c2C#N)C1`: 4.95%.
The value for `O=C(c1cccc(S(=O)(=O)N2CCN(c3ccc(F)cc3)CC2)c1)N1CCCC(C(F)(F)F)C1` (centres undefined) was 6.67%; that for `COc1ccccc1C(=O)NC(=S)/C=C1/N(C)c2ccccc2C1(C)C` was -3.33%; that for `COc1cc2c(C#CCCO)c(-c3ccsc3)oc(=O)c2cc1OC` was -16%.
Next, `CC(=O)NC(c1ccc(C(C)C)cc1)c1ccc2cccnc2c1O` (centres undefined): 13.9%; `O=C(Nc1cccc(C2=NCCN2)c1)Nc1cccc(C2=NCCN2)c1`: 0%; `Cc1ccc2c(c1)CCCN2C(=O)CCc1nc2ccccc2c(=O)[nH]1`: -6.67%.
For `COc1ccc2cc(CN(CC3CCCO3)C(=S)Nc3ccccc3)c(=O)[nH]c2c1` (centres undefined), the “activity change” value was 12.9%.
The value for `COc1ccc(Nc2nc3cc(-c4sccc4C)sc3c(=O)n2C)cc1OC` was -35.7%.
The value for `Cc1ccc2cc(CN(CC3CCCO3)C(=S)Nc3ccccc3)c(=O)[nH]c2c1C` (centres undefined) was 0%; that for `CCOC(=O)N1CCC(NC(=O)c2ccc3c(c2)N=C(C)c2c(C)ccc(C)c2S3)CC1` was 3.12%.
